One assay relates to Staphylococcus aureus. The settings on record: Concentration 32 ug.mL-1;; ASSAY_TEST Inhibition of Bacterial Growth; detection method Absorption (OD600); MEDIA CAMHB; plate type 384well; NBS; CORNING #3640; time 18 hr.
The subject of another assay is Escherichia coli. Particulars: Concentration 32 ug.mL-1;; ASSAY_TEST Inhibition of Bacterial Growth; detection method Absorption (OD600); MEDIA CAMHB; plate type 384well; NBS; CORNING #3640; time 18 hr.

Molecules are shown by their SMILES. Measured potencies and affinities stand elsewhere.

The term Inhibition denotes the relative decrease from the control value, in per cent. As for `COc1cccc(Sc2nc3ccccc3n3c(=O)n(CC(=O)Nc4ccc(Cl)cc4)nc23)c1`, the Inhibition in the assay on Staphylococcus aureus was 1.75%; with Escherichia coli it was -3.52%.
In the same order, the values of `Cc1cc(C)c(NC(=O)Cn2nc3c4cc(-c5ccc(C)c(C)c5)nn4ccn3c2=O)c(C)c1` are -7.12% and -12.18%.
In the case of `CCc1nnc2ccc(S(=O)(=O)N(Cc3cccc(F)c3)c3ccc(OC)cc3)cn12`, the Inhibition in the assay with Staphylococcus aureus is listed as 7.39%; with Escherichia coli it was -21.14%.
`COc1ccc(-n2ccn3c(=O)n(Cc4cc(C)ccc4C)nc3c2=O)cc1Cl`: the figures for the Inhibition with Staphylococcus aureus and with Escherichia coli were 5.41% and -0.01%, respectively.
Take `CCOc1ccc(-n2ccn3c(SCC(=O)c4ccc(C)cc4)nnc3c2=O)cc1`: the Inhibition in the assay with Staphylococcus aureus was 16.97%; with Escherichia coli, -1.19%.
For the molecule `CCc1ccc(N(Cc2ccccc2C)S(=O)(=O)c2cccn3c(C)nnc23)cc1`, the figures for the Inhibition in the assay with Staphylococcus aureus and in the assay with Escherichia coli were 9.52% and -5.19%, respectively.
For `O=S(=O)(c1ccc2nncn2c1)N(Cc1cc(F)cc(F)c1)c1ccc(F)cc1`, the Inhibition is listed as 2.59% in the assay with Staphylococcus aureus and -3.43% in the assay with Escherichia coli.
On to `O=c1n(Cc2nc(-c3ccc(Cl)cc3)no2)nc2ccc(-c3ccccc3)nn12`, for which the Inhibition is 1% in the assay on Staphylococcus aureus and -5.36% in the assay on Escherichia coli.
The corresponding values for `CCCCOc1ccc(-c2cc3c4nnc(SCC(=O)Nc5ccc(OC)cc5)n4ccn3n2)cc1` are -5.31% and -9.08%.
Take `Cc1ccc(NC(=O)c2ccc3nnc(SCC(=O)Nc4ccc(Br)cc4)n3c2)cc1`: the Inhibition is -2.55% in the assay with Staphylococcus aureus and -1.72% in the assay on Escherichia coli.
The corresponding values for `Cc1ccc(-c2ccc3nn(Cc4ccc(F)cc4Cl)c(=O)n3n2)cc1C` are 8.63% and -0.58%.
The corresponding values for `Cc1ccc(C(=O)C(C)Sc2nnc3c(=O)n(-c4ccc(F)c(F)c4)ccn23)cc1C` (configuration not stated) are 19.73% and 1.41%.
In the case of `O=C(Cn1nc2c(SCc3ccccc3)nccn2c1=O)NC1CCCC1`, the Inhibition is recorded as -2.71% in the assay with Staphylococcus aureus and 0.2% in the assay on Escherichia coli.
On to `COc1ccccc1Cn1c(=O)c2sccc2n2c(=O)n(Cc3cccc(C)c3)nc12`, for which the Inhibition with Staphylococcus aureus was determined as 10.55%; in the assay on Escherichia coli it was 0.66%.
Regarding `Cc1cccc(NC(=O)c2ccc3nnc(SCC(=O)Nc4ccc(Br)cc4)n3c2)c1`, the Inhibition amounted to 11.58% in the assay with Staphylococcus aureus and 0.25% with Escherichia coli.
In the same order, the values of `COc1cccc(Sc2nc3ccccc3n3c(=O)n(CC(=O)Nc4cccc(C#N)c4)nc23)c1` are 2.4% and -6.13%.
As to `CCCCn1c(=O)c2sccc2n2c(SCc3cccc(C(F)(F)F)c3)nnc12`, the Inhibition is -1.51% in the assay with Staphylococcus aureus and -8.66% in the assay on Escherichia coli.
`COc1ccc(NC(=O)C(C)Sc2nnc3c(=O)n(-c4ccc(C)c(C)c4)ccn23)cc1` (configuration not stated): the Inhibition with Staphylococcus aureus is listed as 7%; in the assay on Escherichia coli, -4.16%.
The corresponding values for `Cc1ccc(-c2cc3c4nn(CC(=O)NC5CCCC5)c(=O)n4ccn3n2)cc1C` are -0.99% and -0.5%.
As for `Cc1cc(C)c(NC(=O)Cn2nc3c(Sc4ccccc4)nccn3c2=O)c(C)c1`, the Inhibition is recorded as 5.4% in the assay with Staphylococcus aureus and -7.73% with Escherichia coli.
For `Cc1cc(C)c(NC(=O)Cn2nc3ccc(SC4CCCCC4)nn3c2=O)c(C)c1`, the Inhibition in the assay on Staphylococcus aureus is 7.62%; in the assay on Escherichia coli it was -6.45%.
In the same order, the values of `O=C(Cn1nc2c3cc(-c4ccc(F)cc4)nn3ccn2c1=O)Nc1ccc2c(c1)OCCO2` are 10.64% and 1.96%.
As for `CC(=O)c1ccc(NC(=O)Cn2c(=O)c3nnc(C(C)C)n3c3ccccc32)cc1`, the Inhibition is given as 5.44% in the assay with Staphylococcus aureus and -3.86% in the assay with Escherichia coli.
Regarding `Cc1ccc(NC(=O)Cn2nc3c(Sc4cccc(F)c4)nccn3c2=O)cc1F`, the Inhibition is 12.19% in the assay with Staphylococcus aureus and 1.14% in the assay on Escherichia coli.
Regarding `CCc1nnc2c(SCC(=O)Nc3ccccc3Br)nc3ccccc3n12`, the Inhibition in the assay with Staphylococcus aureus is on record as 10.46%; in the assay with Escherichia coli, 0.26%.
In the same order, the values of `O=C(CSc1nnc2c(=O)n(-c3ccc(Br)cc3)ccn12)c1c[nH]c2ccccc12` are 12.46% and -2.65%.
Regarding `COc1cc(NC(=O)Cn2nc3c(SC4CCCCC4)nccn3c2=O)cc(OC)c1`, the Inhibition with Staphylococcus aureus is given as 0.44%; in the assay with Escherichia coli, -4.73%.
The corresponding values for `Cc1ccc(-c2ccc3nn(CC(=O)Nc4ccc(Cl)cc4F)c(=O)n3n2)cc1` are 8.27% and -2.22%.
The corresponding values for `Cc1ccc(C)c(C(=O)CSc2nnc3c(=O)n(-c4ccc(F)c(F)c4)ccn23)c1` are 18.46% and 1.4%.
Turning to `N#CCSc1nnc2c(=O)n(-c3ccc(Br)cc3)ccn12`, the Inhibition in the assay on Staphylococcus aureus is 14.93%; in the assay on Escherichia coli, -0.38%.
For `Cc1nnc2c(SCC(=O)Nc3ccc(Br)cc3F)nc3ccccc3n12`, the figures for the Inhibition with Staphylococcus aureus and with Escherichia coli were 1.94% and -10.05%, respectively.
With `Cc1ccc(Cl)cc1NC(=O)Cn1c(=O)c2nnc(C(C)C)n2c2ccccc21`, the Inhibition in the assay on Staphylococcus aureus is given as 2.92%; in the assay with Escherichia coli it was -2.02%.
For the molecule `O=C(CSc1nnc2c(=O)n(-c3cccc(F)c3)ccn12)Nc1ccc(Br)cc1`, the Inhibition in the assay on Staphylococcus aureus is reported as 17.12%; in the assay on Escherichia coli, -2.48%.
The corresponding values for `Cc1ccc2c(c1)N(C(=O)Cn1nc3ccc(S(=O)(=O)C(C)(C)C)nn3c1=O)CCO2` are 10.43% and 3.75%.
In the same order, the values of `O=C(CSc1nnc2c(=O)n(-c3cccc(F)c3)ccn12)NCCc1ccccc1` are -2.66% and -10.98%.
The corresponding values for `CCc1ccc(N(Cc2cccc(F)c2)S(=O)(=O)c2cccn3c(C)nnc23)cc1` are 10.02% and -2.48%.

The values above are taken from ChEMBL document CHEMBL4513146, “CO-ADD screening of Karazin Kharkiv National University (Ukraine) compounds”.
